# Compound activity (PubChem)
# This is a sample that favours compounds with a hit; in the whole collection about 7.5% have one here.
# KinaseGlo FLuc: blocks Kinase-Glo luciferase, a counter-screen artifact; 200,000 compounds, 0.28% hits; Q27757; AID 1379; Potency, µM (series often up to 38.3 µM), for the others: at the top dose activity change, negative = inhibition, usual class: inhibitors; Kinase-Glo luciferase, ATP luminescence, 8 min; also: % is scaled to controls: 0 for no effect and ±100 for the full control effect; nearly all actives have a fitted effect of over 60% in size
#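 Kinase-Glo luciferase light output from ATP and luciferin was measured with 10 uM ATP, within the enzyme's linear range. Buffer: 50 mM imidazole pH 7.2, 50 mM KCl, 7 mM MgCl2, 0.01% Tween 20, 0.05% BSA; luminescence read after 8 min at ambient temperature.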
# FLuc modulator: inhibits or activates purified firefly luciferase, miR-21 counter-screen. purified FLuc, Km substrates, luminescence inhibition. Potency, µM (series often up to 57.5 µM), inactives show at the top dose activity change, negative = inhibition, usual class: inhibitors. 360,000 compounds, 6.9% hits;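 also: plate controls were vehicle for no effect and reference inhibitor for full effect; nearly all actives have a fitted effect of over 55% in size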
# Target sequence (P08659 whole entry, looked up): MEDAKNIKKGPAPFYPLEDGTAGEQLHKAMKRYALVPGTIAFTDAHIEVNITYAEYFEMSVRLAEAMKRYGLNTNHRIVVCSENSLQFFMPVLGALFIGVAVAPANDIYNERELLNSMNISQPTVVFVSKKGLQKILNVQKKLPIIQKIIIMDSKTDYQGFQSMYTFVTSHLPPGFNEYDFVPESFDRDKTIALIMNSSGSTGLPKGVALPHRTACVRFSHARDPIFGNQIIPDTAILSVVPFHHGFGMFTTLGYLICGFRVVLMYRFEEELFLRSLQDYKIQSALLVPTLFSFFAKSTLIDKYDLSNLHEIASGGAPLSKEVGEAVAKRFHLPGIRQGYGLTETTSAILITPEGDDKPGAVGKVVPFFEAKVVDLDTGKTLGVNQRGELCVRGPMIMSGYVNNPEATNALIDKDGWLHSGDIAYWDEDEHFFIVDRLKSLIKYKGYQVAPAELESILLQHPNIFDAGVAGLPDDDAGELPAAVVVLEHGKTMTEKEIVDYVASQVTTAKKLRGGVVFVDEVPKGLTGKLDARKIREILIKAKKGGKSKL
#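 Purified P. pyralis luciferase (10nM final) with 10uM D-luciferin and 10uM ATP (Km levels) in 50mM Tris acetate pH 7.5, 10mM Mg acetate, 0.01% Tween-20, 0.05% BSA; qHTS 6-point titration, ~60 µM downward; luminescence read.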
# SMN2 splice enh: increases expression of the SMN2 splice variant. HEK293 SMN2-luciferase splicing reporter, luminescence, 30-36 h. Potency, µM (highest dose often 46.1 µM), without a hit: top-dose activity change, positive = activation, actives largely listed as activators. 210,000 compounds, 2.8% hits; also: % of control where 0% means no effect; nearly all actives have a fitted effect of over 55% in size
#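 HEK293 cells carry an SMN2 minigene-luciferase reporter in which exon 7 inclusion puts luciferase in frame. Cells were seeded at 2000 cells/well, attached for 10-12 hours, then exposed to compounds for 30-36 hours at 37C before ONE-Glo luminescence.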
# ELG1 genotox: genotoxicity induction in ELG1-luciferase HEK293T cells; HEK293T ELG1-luciferase reporter, luminescence, 16 h; Potency, µM (doses to about 46 µM), for the others: at the highest dose activity change, positive = activation, actives largely listed as activators; 330,000 compounds, 1.3% hits; also: % of control where 0% means no effect; nearly all actives have a fitted effect of over 60% in size
#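 DMSO vehicle served as control against compound-treated ELG1-luciferase HEK293T cells; exposure lasted 16 hr at 37 °C and 5% CO2, followed by ONE-Glo luminescence detection after 30 min.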
# NPC1 promoter act: NPC1 promoter activation; Huh7 NPC1 promoter luciferase reporter, 24 h; Potency, µM (highest dose often 9.22 µM), for inactives: at the top dose activation, usual class: activators; 320,000 compounds, 2.4% hits; also: % of control where 0% means no effect; nearly all actives have a fitted effect of over 60% in size
#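 Huh7 cells stably carrying NPC1 promoter–luciferase, plated in Opti-MEM with 10% FBS for 2 h, were exposed to compound in DMSO for 24 h at 37 °C; luciferase reagent was added for 10 min and luminescence read.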
# Rab9 prom act: Rab9 promoter activation | Huh7 Rab9 promoter-luciferase reporter, luminescence, 24 h | 320,000 compounds, 2.8% hits | Potency, µM (highest dose often 9.22 µM), without a hit: top-dose activation, negative = inhibition, actives largely listed as activators; also: % of control where 0% means no effect; nearly all actives have a fitted effect of over 60% in size
#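 Stable Rab9-luc Huh7, 1500 cells/well, 2 h settle; cmpd in DMSO, 24 h, 37 °C/5% CO2; luciferase reagent 10 min RT; luminescence.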
# * marks the source's active call; other numbers are inactive results; ? = inconclusive; . = not tested or not shown; ! = not active in a repeat; [ ] = another dose, or the depositor's remark. Calls follow the shape of the dose curve; as a rule, active = well fitted curve in the direction sought with a large enough effect; inconclusive = small, poorly fitted or top-dose-only effect, or another doubt; inactive = no such curve, though single readings can be large; an effect the other way counts as inactive or inconclusive. Potency is read from the fitted curve at half-maximal effect.
SMILES,KinaseGlo FLuc,FLuc modulator,SMN2 splice enh,ELG1 genotox,NPC1 promoter act,Rab9 prom act
COc1cc2cc(CCCOC(=O)c3ccco3)oc(=O)c2cc1OC,.,-0.2%,.,-1.8%,1.1%,-4.6%
Cc1ccc2nc3sc(C(=O)N4CCOCC4)c(N)c3cc2c1,-27.4%,0.12µM*,-72.6%,?,0.251µM*,0.112µM*
O=C(COc1ncnc2ccccc12)c1ccc2c(c1)OCCO2,.,4.78µM*,.,?,1.12µM*,1.12µM*
Cc1ccc(NC(=O)C2=C(O)CCn3c2nc2ccccc23)cc1,-4.1%,12µM*,-15.9%,0.8%,16.6%,8.2%
NC(=O)c1c(NC(=O)c2noc3c2CCCC3)sc2c1CCCC2,.,?,14.1µM*,.,.,.
CC(=O)Nc1cccc(C)c1,.,1.5%,-3.8%,-0.4%,-1.3%,0.5%
Cc1cc2oc(=O)cc(C)c2c2occ(-c3ccc(Cl)cc3)c12,.,-2.0%,1.9%,.,.,.
O=C(N/N=C/c1ccccc1F)c1cccc2ccccc12,.,-8.3%,.,6.4%,?,?
CC(C)NC(=O)c1ccc2c(c1)N(CC(=O)N1CCCCC1)C(=O)C(C)(C)O2,.,-1.3%,.,7.8%,0.2%,-0.9%
C=CCOc1ccc(/C(O)=C2/C(=O)C(=O)N(CCCn3ccnc3)C2c2cccs2)cc1 (centres undefined),0.2%,15.1µM*,2.6%,4.4%,24.7%,?
COc1ccc([C@@H]2CC=C(C(=O)O)[C@H](c3ccc(F)cc3)N2S(=O)(=O)c2ccc(Cl)cc2)cc1,.,1.1%,.,-0.7%,-3.6%,-2.9%
COc1cccc(CN(C(=O)c2oc3cc(C)ccc3c2C)C2CCS(=O)(=O)C2)c1 (centres undefined),.,4.6%,-0.8%,.,.,.
COc1cccc(/C=C2\SC(=O)N(CC(=O)NC3CCS(=O)(=O)C3)C2=O)c1 (centres undefined),.,16.9µM*,.,6.1%,-13.6%,-0.3%
COCCn1c(C)cc(C2=NNC(=NC(C)(C)C)SC2)c1C,-1.1%,?,-26.9%,?,?,?
CCc1ccc(NC(=O)[C@H](C)NC(=O)C2CCN(C(=O)[C@@H](NC(=O)OC(C)(C)C)C(C)C)CC2)cc1,.,21.3µM*,.,6.9%,18.4%,14.6%
CC(=O)c1c(C(C)=O)c(C)n(NC(=O)c2ccncc2)c1C,2.0%,5.1%,25.1µM*,2.7%,-0.7%,-2.2%
CCSc1nnc(NC(=O)c2ccc(Br)s2)s1,6.9%,15.1µM*,?,?,?,?
O=C(Nc1nccs1)c1cncc(Br)c1,-4.1%,?,11.2µM*,7.2%,?,3.98µM*
CCCCOc1ccc2c(c1)C(=O)c1cc(O)ccc1-2,-0.1%,26.9µM*,.,?,?,3.16µM*
CN(C)c1ccc(NC(=O)c2ccc(Cn3cc([N+](=O)[O-])cn3)cc2)cc1,-0.5%,12µM*,-10.2%,1.1%,14.7%,29.3%
O=C(C[C@@H]1C/C=C\CC[C@H](Cc2ccc(F)cc2)C(=O)OC[C@@H]2CCCN2C1=O)N[C@H](CO)Cc1ccccc1,.,.,.,-5.7%,.,.
CC(C)c1ccc(/C=C2\SC(=O)N(CC(=O)NC3C=CS(=O)(=O)C3)C2=O)cc1 (centres undefined),.,1.2µM*,.,5.2%,25.8%,22.5%
COc1ccc(OCC(=O)Nc2nnc3n2CCS3)cc1,.,-1.2%,.,.,.,.
O=C(NCc1cccs1)c1ccc(N2CCCCC2)nc1,-8.7%,21.3µM*,?,.,.,.
COc1ccccc1NC(=O)Cn1cnc2c(oc3nc4c(cc32)CCCC4)c1=O,.,-14.3%,.,-0.5%,-2.6%,-0.2%
SMILES,KinaseGlo FLuc,FLuc modulator,SMN2 splice enh,ELG1 genotox,NPC1 promoter act,Rab9 prom act
CCCCCCCC/C=C\C/C=C\C/C=C\CCCC(=O)O,-0.3%,.,10.4%,.,.,.
COc1ccc2c(c1)CCc1c(C(=O)Nc3cc(OC)c(Cl)cc3OC)noc1-2,.,-5.3%,3.3%,.,.,.
O=C(N/N=C/c1ccc(F)cc1)c1sccc1OCc1ccc(F)cc1,-4.1%,9.53µM*,4.5%,11.6%,-17.9%,-7.7%
N#C/C(=C\c1cccs1)C(=O)c1ccccc1,.,15.1µM*,.,3.9%,2.1%,7.8%
O=C(COC(=O)c1ccccc1)NC(=O)NC1CCCC1,.,-5.0%,.,1.8%,-1.8%,-2.9%
O=C(COC(=O)c1ccccc1)NC1CCCC1,.,16.9µM*,.,9.1%,-3.2%,-8.0%[1.84 µM]
Cc1ccc(C(=O)N/C(=C/c2ccco2)C(=O)NCCc2c[nH]c3ccccc23)cc1,-2.2%,15.1µM*,6.2%,1.9%,-1.3%,-3.0%
COCCN(CCOC)c1ncnc2c1cnn2-c1ccccc1,.,-14.7%,.,5.9%,5.0%,15.6%
CCCCN(C(=O)c1ccc(S(=O)(=O)N2CCC(C)CC2)cc1)C1CCS(=O)(=O)C1 (centres undefined),.,-0.2%,.,-3.4%,-1.0%,-3.2%
CC(=O)OC(C(=O)Nc1nccs1)c1ccccc1 (centres undefined),.,0.5%,.,-6.4%,-1.0%,8.5%
CC(=O)N1CCN(c2ccc(Nc3ncnc4c3oc3ccccc34)cc2)CC1,-4.1%,23.9µM*,-43.1%,-10.1%,18.5%,12.6%
Cc1ccc([C@@H]2[C@@H]3C(=O)N(C)C(=O)[C@@H]3[C@]3(C)C(=O)N(Cc4ccc(-c5ccccc5)cc4)CC(=O)N23)o1,.,2.2%,.,2.1%,2.7%,-1.9%
CS(=O)(=O)c1ccc2nc(NC(=O)c3cc(-c4ccccc4)nn3-c3ccccc3)sc2c1,-1.5%,-6.9%,-27.4%,-5.3%,-3.4%,-1.6%
CC1CCC/C(=C\Nc2ccc(C(=O)O)cc2)C1=O (centres undefined),.,4.78µM*,.,?,?,?
Cc1c(C(C)(C)C)s/c(=N/S(=O)(=O)c2ccccc2)n1C,.,4.3%,.,1.5%,4.3%,2.4%
O=C(COc1ccccc1)NNC(=O)c1cc2ccccc2o1,-0.7%,-10.9%,-12.6%,0.7%,0.6%,0.7%
Cc1ccc(S(=O)(=O)c2c(COC(=O)c3ccccc3Cl)c(-c3ccccc3)nn2C)cc1,2.6%,0.8%,-15.4%,-7.9%,-5.2%,1.3%
COc1ccc2c(c1)CCc1c(C(=O)Nc3ccc(C#N)cc3)noc1-2,.,-2.2%,18.3%,.,.,.
Cc1ccc2c(=O)cc(C(=O)Nc3c(C(=O)c4ccccc4)oc4ccccc34)oc2c1,.,1.0%,8.9%,.,.,.
CCN(CC)c1ccc(CNc2ccc(Br)cn2)cc1,-0.2%,?,?,10.3µM*,?,26.1%
O=C(COc1coc(CN2CCc3ccccc3C2)cc1=O)Nc1cccc([N+](=O)[O-])c1,.,-1.8%,.,-0.1%,-0.1%,-8.6%
Cc1ccc(CC(=O)Nc2ccc(S(=O)(=O)Nc3ncccn3)cc2)cc1,.,-0.2%,.,0.0%,0.9%,5.3%
O=C(CCCC(=O)N1CCN(c2ccccc2F)CC1)c1ccccc1,.,26.9µM*,.,?,?,4.47µM*
COCCN1CCN(Cc2ccc(C(=O)NC(C)C)cc2)C(=O)C1=O,.,0.1%,.,.,.,.
